Results on 14 compounds are retold here after the supplement of paper PMC5940239.

Assay [1] has as its system Madurella mycetomatis MM55. Briefly: percent growth relative to solvent control; higher = less inhibition, active = 20 or less. The settings on record: 100 µM; 7 days.
The subject of assay [2] is Madurella mycetomatis MM55. Conditions: 7 days.
Assay [3] has as its system Madurella mycetomatis MM55. Briefly: IC90; higher = less potent. The settings on record: 7 days.

`O=C1O[C@@H](COc2ccon2)CN1c1cc(F)c(C2=CCN(Cc3ccccc3)CC2)c(F)c1`: the percent growth in assay [1] was 20.9% (inactive).

On to `O=C1O[C@@H](CO)CN1c1cc(F)c(C2=CCN(Cc3ccccc3)CC2)c(F)c1`, for which, in assay [1], the percent growth is 70.2% (inactive).

For orientation: IC50 means the point on the concentration scale where inhibition reaches its midpoint. The term IC90 denotes the concentration needed for an effect of 90%. Turning to `CC1(C)OB(O)c2ccc(C3=NOC(c4cc(Cl)c(F)c(Cl)c4)(C(F)(F)F)C3)cc21` (centres undefined), the half-maximal inhibitory concentration (IC50) in assay [2] was 11.7 µM. In assay [3], the IC90 stood at 19.4 µM. The percent growth in assay [1] is -0.6% (active).

The compound `CO/N=C(\C(=O)OC)c1ccccc1CO/N=C(\C)c1cccc(C(F)(F)F)c1` registered an IC50 in assay [2] of 1.05 µM. The IC90 in assay [3] turned out to be 28.1 µM. For the same compound, the percent growth in assay [1] is 0.385% (active).

`CO/C=C(/C(=O)OC)c1ccccc1Oc1cc(Oc2ccccc2C#N)ncn1`: the IC50 in assay [2] was 0.6 µM. The concentration for an effect of 90% (IC90) in assay [3] turned out to be 20.4 µM. For the same compound, the percent growth in assay [1] is 1.6% (active).

For the compound `CC(C)(C)C(O)C(Oc1ccc(-c2ccccc2)cc1)n1cncn1` (centres undefined), the percent growth in assay [1] is -0.373% (active).

As for `Cc1nn(C)c(C)c1NS(=O)(=O)c1c(Cl)cc(-c2ccnc(N3CCNCC3)c2)cc1Cl`, the percent growth in assay [1] was 86% (inactive).

On to `Cc1nn(Cc2ccccc2)c(Cl)c1C(=O)NC1CCCCCC1`, for which the percent growth in assay [1] was 91.1% (inactive).

On to `Cc1cc(C2=NOC(c3cc(Cl)c(F)c(Cl)c3)(C(F)(F)F)C2)ccc1C(=O)NCc1ccc2c(c1)C(C)(C)OB2O` (centres undefined), for which the percent growth in assay [1] was 124% (inactive).

Consider `CC1COC(Cn2cncn2)(c2ccc(Oc3ccc(Cl)cc3)cc2Cl)O1` (centres undefined), for which, in assay [1], the percent growth was 0.489% (active).

As to `CO[C@@H]1CN(c2ccc(C#CC3(O)CN4CCC3CC4)c(Cc3ccccc3)n2)C[C@H]1O` (some centres undefined), the percent growth in assay [1] is 81.3% (inactive).

In the case of `Cc1cccc(C(=O)Nc2ccnc(N(C)C3CCN(CC(C)C)CC3)c2)c1`, in assay [2], the IC50 came to 26.2 µM. Besides, the IC90 in assay [3] stood at 53.4 µM. Moreover, the percent growth in assay [1] is 1.78% (active).

In assay [2], `Nc1c2c(nc3sc4c(c13)CCCC4)CCCC2` had an IC50 of 9.7 µM. The compound also came in with an IC90 in assay [3] of 16.4 µM. Moreover, the percent growth in assay [1] is -0.0392% (active).

Regarding `CCc1nn(C)c(C(=O)NCc2ccc(Oc3ccc(C)cc3)cc2)c1Cl`, the percent growth in assay [1] is 46.6% (inactive).
